Source: article PMC5540273 (PLoS ONE, 2017)

Columns and labels:
Details in all cases: concentration: 1 μM, replicates: in singlicate; n = 1
[1] = system: ULK3
[2] = system: T1, VEGFR2
T1 construct: gene KDR

[3] = system: T2, VPS34
T2 construct: gene PIK3C3

[4] = system: VRK2
[5] = system: WEE1
[6] = system: WEE2
[7] = system: WNK1
[8] = system: WNK2
[9] = system: WNK3
[10] = system: WNK4
[11] = system: T3, YANK1
T3 construct: gene STK32A

[12] = system: T4, YANK2
T4 construct: gene STK32B

[13] = system: T5, YANK3
T5 construct: gene STK32C

[14] = system: T6, YES
T6 construct: gene YES1

[15] = system: T7, YSK1
T7 construct: gene STK25

[16] = system: T8, YSK4
T8 construct: gene MAP3K19

[17] = system: ZAK
[18] = system: ZAP70
[19] = system: T9, p38-alpha
T9 construct: gene MAPK14

[20] = system: T10, p38-beta
T10 construct: gene MAPK11
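Also: KINOMEscan kinase panel screen.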

| Structure (SMILES) | %Inh [1] [%] | %Inh [2] [%] | %Inh [3] [%] | %Inh [4] [%] | %Inh [5] [%] | %Inh [6] [%] | %Inh [7] [%] | %Inh [8] [%] | %Inh [9] [%] | %Inh [10] [%] | %Inh [11] [%] | %Inh [12] [%] | %Inh [13] [%] | %Inh [14] [%] | %Inh [15] [%] | %Inh [16] [%] | %Inh [17] [%] | %Inh [18] [%] | %Inh [19] [%] | %Inh [20] [%] |
| --- | --- | --- | --- | --- | --- | --- | --- | --- | --- | --- | --- | --- | --- | --- | --- | --- | --- | --- | --- | --- |
| COc1cc2ncn(-c3cc(OCc4ccncc4)c(C(N)=O)s3)c2cc1OC [GSK336313] | 9 | 7 | 5 | 0 | 33 | 15 | 7 | 0 | 10 | 0 | 8 | 0 | 4 | 0 | 35 | 30 | 1 | 0 | 5 | 0 |
| COc1cccc(C2=C(Nc3cccc(C(=O)O)c3)C(=O)NC2=O)c1 [SB-390770] | 9 | 11 | 34 | 16 | 0 | 7 | 3 | 18 | 5 | 0 | 12 | 0 | 16 | 8 | 0 | 14 | 41 | 7 | 0 | 11 |
| CCn1c(-c2ccoc2)nc2cnccc21 [SB-733887] | 11 | 65 | 0 | 8 | 4 | 0 | 15 | 18 | 19 | 0 | 0 | 4 | 27 | 0 | 12 | 49 | 34 | 0 | 0 | 0 |
| COc1cc(Nc2ccnc3ccc(C(F)(F)F)cc23)cc(OC)c1OC [GW577382] | 14 | 0 | 0 | 27 | 11 | 14 | 8 | 13 | 27 | 0 | 4 | 16 | 44 | 13 | 1 | 0 | 12 | 0 | 30 | 25 |
| Cc1nnc(-c2ccc3ncn(-c4ccc(S(C)=O)cc4)c3c2)o1 (centres unmarked) | 0 | 3 | 15 | 0 | 0 | 21 | 0 | 0 | 0 | 0 | 0 | 0 | 4 | 7 | 0 | 21 | 12 | 0 | 0 | 13 |
| Nc1nccc2scc(-c3ccc4c(c3)CCN4C(=O)Cc3ccccc3)c12 [GSK2576924] | 12 | 5 | 0 | 0 | 14 | 0 | 17 | 26 | 27 | 0 | 10 | 9 | 0 | 5 | 0 | 36 | 0 | 0 | 0 | 0 |
| CCC(=O)c1c(-c2ccccc2)c2cc(Cl)ccc2c(=O)n1Cc1cc(S(C)(=O)=O)n(CC(N)=O)n1 | 8 | 0 | 0 | 0 | 4 | 0 | 0 | 0 | 0 | 0 | 0 | 0 | 0 | 0 | 0 | 0 | 0 | 0 | 0 | 8 |
| COc1cc(OC)cc(-c2cc3cnc(N)nc3nc2NC(=O)NC(C)(C)C)c1 | 0 | 36 | 0 | 0 | 0 | 5 | 0 | 0 | 0 | 0 | 11 | 19 | 0 | 100 | 0 | 15 | 15 | 0 | 6 | 7 |
| Cc1nn2c(=O)cc(N3CCOCC3)nc2n1Cc1cccc(Cl)c1Cl [GSK2342769] | 11 | 0 | 95.4 | 0 | 1 | 9 | 0 | 3 | 13 | 0 | 0 | 0 | 22 | 13 | 0 | 32 | 9 | 0 | 0 | 0 |
| Nc1n[nH]c2nnc(-c3ccccc3)c(-c3ccccc3)c12 [GW554060] | 16 | 0 | 0 | 18 | 44 | 9 | 3 | 41 | 18 | 14 | 7 | 0 | 26 | 17 | 0 | 16 | 5 | 0 | 0 | 0 |
| Cc1cc(Nc2nc(-c3cccc(C)n3)nc3ccccc23)ccn1 [GW872411] | 0 | 0 | 0 | 40 | 1 | 2 | 0 | 0 | 0 | 0 | 0 | 0 | 0 | 0 | 0 | 0 | 0 | 0 | 20 | 0 |
| COc1cccc(C2=C(N(C)c3ccccc3)C(=O)NC2=O)c1 [SB-334865] | 12 | 1 | 0 | 10 | 4 | 0 | 8 | 0 | 20 | 15 | 0 | 0 | 2 | 21 | 8 | 37 | 20 | 0 | 14 | 0 |
| OCCCNc1nccc(-c2c(-c3cccc(C(F)(F)F)c3)nn3cc(C(F)(F)F)ccc23)n1 [GW630813] | 0 | 3 | 0 | 18 | 0 | 0 | 0 | 0 | 33 | 85 | 0 | 0 | 0 | 0 | 1 | 2 | 0 | 0 | 99.4 | 30 |
| FC(F)(F)c1ccc(-c2ncn(CCCN3CCOCC3)c2-c2ccncc2)cc1 [SB-217780] | 4 | 14 | 13 | 42 | 48 | 34 | 20 | 0 | 15 | 0 | 17 | 1 | 7 | 3 | 0 | 10 | 17 | 12 | 25 | 5 |
| O=C1NC(=O)C(c2ccccc2)=C1Nc1cccc(O)c1 [SB-390534] | 26 | 7 | 19 | 0 | 0 | 1 | 0 | 0 | 0 | 9 | 0 | 0 | 0 | 0 | 8 | 0 | 8 | 0 | 1 | 3 |
| CN(C)c1cc(-c2ccc3c(N)n[nH]c3c2)nc(N)n1 [GSK2219329] | 9 | 3 | 0 | 0 | 3 | 1 | 3 | 0 | 15 | 32 | 7 | 0 | 0 | 1 | 12 | 16 | 92.5 | 0 | 0 | 0 |
| CCc1ccc(-c2ccc3c(c2)-c2nn(C)cc2S(=O)(=O)N3C)cc1 | 0 | 0 | 0 | 14 | 21 | 0 | 6 | 0 | 0 | 0 | 0 | 12 | 0 | 0 | 0 | 0 | 0 | 0 | 0 | 12 |
| Nc1ncnc2c1ncn2-c1cccc2ccccc12 [SKF-97184] | 30 | 0 | 56 | 29 | 0 | 0 | 15 | 0 | 29 | 15 | 0 | 80 | 4 | 0 | 12 | 23 | 0 | 37 | 0 | 0 |
| COc1cc2ncn(-c3cc(OCCCc4ccccc4)c(C(N)=O)s3)c2cc1OC [GSK205189] | 3 | 0 | 0 | 0 | 12 | 4 | 0 | 8 | 0 | 0 | 0 | 0 | 19 | 0 | 0 | 0 | 0 | 0 | 0 | 0 |
| COC(=O)c1c(-c2ccccc2)c2cc(Br)ccc2c(=O)n1Cc1ccc(NC(=O)CCC(=O)O)cc1 | 16 | 0 | 0 | 0 | 0 | 21 | 0 | 26 | 0 | 0 | 0 | 21 | 0 | 0 | 0 | 12 | 36 | 0 | 5 | 5 |
| CCCC(=O)Nc1n[nH]c2ncc(-c3cccc4ccccc34)cc12 [SB-642057] | 26 | 11 | 0 | 0 | 6 | 0 | 12 | 6 | 0 | 0 | 0 | 6 | 42 | 9 | 8 | 57 | 54 | 0 | 14 | 4 |
| Fc1cccc(CSc2nnc(-c3ccc4c(c3)CCO4)o2)c1 | 11 | 0 | 13 | 5 | 0 | 16 | 0 | 14 | 0 | 0 | 16 | 12 | 0 | 8 | 0 | 20 | 0 | 0 | 0 | 16 |
